In the supplement of paper PMC10849652:
Of roughly 7,900 targets only a part is listed; those with a hit were picked by preference. About 0.6% of all pairs of compound and target were hits. A number with no mark means an inactive call.

What was measured:
Assay in all cases: log2 fold change, soluble protein after heating vs DMSO (PISA); higher = thermal stabilisation; K562 cells, 10 uM, 30 min; active = over 0.2 and 3.5 SD of the protein, either way, in both replicates (recomputed)
erlotinib = compound: C#Cc1cccc(Nc2ncnc3cc(OCCOC)c(OCCOC)cc23)c1 [erlotinib]
Outline: (§1)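 Thermal stability values are relative to control samples and come from duplicates. They are expressed as log2 fold changes. For measurement, K562 cells (2×10^6 cells/mL) received 10 μM compound for 30 min, and aliquots were heated for 3 min over 48°C-58°C, pooled, and extracted at 4°C in PBS with 0.5% NP-40. Soluble protein, the supernatant after 21,000xg for 90 min, was quantified by TMTpro 16plex LC-MS/MS with equalised channel sums.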

[1] = compound: C/C(=N\NC(=O)C1=CC(=CC=C1)S(=O)(=O)N2CCOCC2)/C3=C(C=CC(=C3)Cl)O
Outline: as §1

[2] = compound: C1=CC(=C(C=C1Cl)C2=NC3=NC=CN=C3C(=N2)NC4=CC=NC=C4)F
Outline: as §1

[3] = compound: C1=CC(=CC=C1C2=NC3=C(N2)C=C(C=C3)C(=O)N)OC4=CC=C(C=C4)Cl
Outline: as §1

[4] = compound: C1=CC2=C(C=CC(=C2)/C=C\3/C(=O)NC(=NCC4=CC=CS4)S3)N=C1
Outline: as §1

[5] = compound: C1=CC2=NC=CN=C2C=C1/C=C/3\C(=O)NC(=O)S3
Outline: as §1

[6] = compound: C1=CC=C(C=C1)C2=NC(=C(N2)C3=CC=NC=C3)C4=CC(=C(C=C4)Cl)O
Outline: as §1

[7] = compound: C1=CC=C2C(=C1)C3=NNC4=CC=CC(=C43)C2=O
Outline: as §1

[8] = compound: C1CCN(C1)C(=O)NC2=CC=CC(=C2)NC3=NC=C(C(=N3)NCCC4=CN=CN4)Br
Outline: as §1

[9] = compound: C1CN(CCC1(CC2=CC=C(C=C2)Cl)N)C3=NC=NC4=C3C=CN4
Outline: as §1

Sequence of UniProt Q07666 (Q07666 whole entry, looked up): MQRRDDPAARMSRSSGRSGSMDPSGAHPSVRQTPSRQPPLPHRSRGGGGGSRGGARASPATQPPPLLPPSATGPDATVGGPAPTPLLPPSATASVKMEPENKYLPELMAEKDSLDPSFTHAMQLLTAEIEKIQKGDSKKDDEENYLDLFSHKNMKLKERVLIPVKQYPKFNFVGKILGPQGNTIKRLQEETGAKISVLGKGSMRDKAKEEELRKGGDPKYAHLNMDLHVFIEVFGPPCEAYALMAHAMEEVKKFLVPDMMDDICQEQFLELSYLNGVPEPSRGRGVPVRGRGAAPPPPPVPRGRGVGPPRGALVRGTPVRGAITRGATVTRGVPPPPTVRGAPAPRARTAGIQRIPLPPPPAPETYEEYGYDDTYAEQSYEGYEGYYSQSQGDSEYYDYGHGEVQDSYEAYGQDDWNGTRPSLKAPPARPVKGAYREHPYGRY
Sequence of UniProt Q96LU5 (Q96LU5 whole entry, looked up): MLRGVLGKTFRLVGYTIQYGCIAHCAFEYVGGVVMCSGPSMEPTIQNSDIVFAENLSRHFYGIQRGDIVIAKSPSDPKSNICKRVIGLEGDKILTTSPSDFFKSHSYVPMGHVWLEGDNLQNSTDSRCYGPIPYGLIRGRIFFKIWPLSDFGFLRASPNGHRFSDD
Sequence of UniProt Q14653 (Q14653 whole entry, looked up): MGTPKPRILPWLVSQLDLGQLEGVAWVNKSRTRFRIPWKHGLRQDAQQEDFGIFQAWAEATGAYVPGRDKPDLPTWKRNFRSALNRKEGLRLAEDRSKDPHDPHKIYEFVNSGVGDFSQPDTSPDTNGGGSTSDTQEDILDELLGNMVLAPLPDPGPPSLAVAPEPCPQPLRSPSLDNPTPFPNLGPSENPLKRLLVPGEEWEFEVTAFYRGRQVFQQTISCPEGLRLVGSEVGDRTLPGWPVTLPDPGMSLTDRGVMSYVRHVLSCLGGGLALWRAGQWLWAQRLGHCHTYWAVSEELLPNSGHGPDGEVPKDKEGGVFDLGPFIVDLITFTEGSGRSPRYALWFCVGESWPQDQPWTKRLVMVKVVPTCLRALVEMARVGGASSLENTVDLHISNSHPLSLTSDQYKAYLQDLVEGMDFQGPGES
Sequence of UniProt Q96G25 (Q96G25 whole entry, looked up): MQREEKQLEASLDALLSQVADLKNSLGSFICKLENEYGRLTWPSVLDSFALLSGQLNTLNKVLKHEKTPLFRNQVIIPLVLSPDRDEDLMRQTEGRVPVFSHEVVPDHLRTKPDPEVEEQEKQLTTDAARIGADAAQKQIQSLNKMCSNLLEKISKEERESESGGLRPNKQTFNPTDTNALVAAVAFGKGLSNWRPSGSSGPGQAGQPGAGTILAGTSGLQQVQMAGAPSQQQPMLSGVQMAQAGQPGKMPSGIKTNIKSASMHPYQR
Sequence of UniProt Q8WVP7 (Q8WVP7 whole entry, looked up): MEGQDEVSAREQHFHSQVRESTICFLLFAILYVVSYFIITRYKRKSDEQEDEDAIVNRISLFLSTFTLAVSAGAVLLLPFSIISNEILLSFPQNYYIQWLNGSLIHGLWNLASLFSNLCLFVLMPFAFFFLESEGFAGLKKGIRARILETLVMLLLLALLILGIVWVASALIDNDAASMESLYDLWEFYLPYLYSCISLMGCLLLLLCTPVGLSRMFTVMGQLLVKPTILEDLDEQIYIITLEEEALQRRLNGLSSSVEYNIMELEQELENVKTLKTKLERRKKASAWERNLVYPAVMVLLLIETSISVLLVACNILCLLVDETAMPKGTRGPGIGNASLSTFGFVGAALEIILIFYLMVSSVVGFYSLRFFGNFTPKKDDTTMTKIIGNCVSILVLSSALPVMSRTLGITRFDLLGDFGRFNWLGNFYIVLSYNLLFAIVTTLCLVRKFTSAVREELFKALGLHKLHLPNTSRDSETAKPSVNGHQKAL
Sequence of UniProt Q68DH5 (Q68DH5 whole entry, looked up): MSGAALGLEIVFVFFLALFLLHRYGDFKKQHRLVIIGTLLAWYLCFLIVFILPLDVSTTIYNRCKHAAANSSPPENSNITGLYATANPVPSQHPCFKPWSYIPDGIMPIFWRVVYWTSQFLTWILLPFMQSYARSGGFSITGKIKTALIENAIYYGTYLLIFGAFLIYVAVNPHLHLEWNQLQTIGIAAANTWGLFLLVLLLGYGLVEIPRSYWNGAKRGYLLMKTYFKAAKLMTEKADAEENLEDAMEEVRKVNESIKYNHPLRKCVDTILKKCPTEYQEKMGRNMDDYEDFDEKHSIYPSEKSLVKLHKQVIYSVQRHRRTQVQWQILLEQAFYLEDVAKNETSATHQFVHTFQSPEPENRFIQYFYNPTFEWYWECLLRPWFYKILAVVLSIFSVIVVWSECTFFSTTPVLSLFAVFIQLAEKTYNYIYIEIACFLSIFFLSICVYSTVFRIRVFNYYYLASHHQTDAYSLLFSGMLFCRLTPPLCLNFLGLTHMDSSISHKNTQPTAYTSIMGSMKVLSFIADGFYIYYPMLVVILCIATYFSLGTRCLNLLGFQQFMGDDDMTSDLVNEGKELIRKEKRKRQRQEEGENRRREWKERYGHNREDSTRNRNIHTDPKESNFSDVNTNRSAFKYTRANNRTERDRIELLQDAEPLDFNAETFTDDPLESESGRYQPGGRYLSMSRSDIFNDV
Sequence of UniProt Q96AQ8 (Q96AQ8 whole entry, looked up): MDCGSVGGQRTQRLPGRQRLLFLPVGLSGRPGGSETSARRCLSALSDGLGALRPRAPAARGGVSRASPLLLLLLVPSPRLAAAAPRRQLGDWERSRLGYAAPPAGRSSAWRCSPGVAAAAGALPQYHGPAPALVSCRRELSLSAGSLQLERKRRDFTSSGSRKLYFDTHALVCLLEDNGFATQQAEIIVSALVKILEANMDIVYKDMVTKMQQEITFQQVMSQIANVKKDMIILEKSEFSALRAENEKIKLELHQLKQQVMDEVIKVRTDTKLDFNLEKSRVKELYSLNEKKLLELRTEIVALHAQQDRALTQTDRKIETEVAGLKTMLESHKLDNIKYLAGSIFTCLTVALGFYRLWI
Sequence of UniProt Q13257 (Q13257 whole entry, looked up): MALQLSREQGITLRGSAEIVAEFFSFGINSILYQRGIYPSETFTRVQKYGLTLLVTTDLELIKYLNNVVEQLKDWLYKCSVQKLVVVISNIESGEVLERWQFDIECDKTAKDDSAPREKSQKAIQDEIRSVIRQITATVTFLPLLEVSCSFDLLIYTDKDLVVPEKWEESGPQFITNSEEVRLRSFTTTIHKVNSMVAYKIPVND
Sequence of UniProt Q6N075 (Q6N075 whole entry, looked up): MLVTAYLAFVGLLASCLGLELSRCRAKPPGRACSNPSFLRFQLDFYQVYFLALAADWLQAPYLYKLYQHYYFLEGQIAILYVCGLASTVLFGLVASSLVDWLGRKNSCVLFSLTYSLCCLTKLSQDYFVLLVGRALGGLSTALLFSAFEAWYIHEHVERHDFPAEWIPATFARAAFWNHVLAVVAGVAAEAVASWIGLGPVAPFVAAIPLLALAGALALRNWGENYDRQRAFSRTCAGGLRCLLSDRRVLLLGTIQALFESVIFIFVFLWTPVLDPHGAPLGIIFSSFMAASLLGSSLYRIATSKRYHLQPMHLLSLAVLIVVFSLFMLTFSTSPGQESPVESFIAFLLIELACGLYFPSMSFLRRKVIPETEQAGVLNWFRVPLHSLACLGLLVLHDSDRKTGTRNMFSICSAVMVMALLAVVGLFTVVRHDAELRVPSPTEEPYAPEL
Sequence of UniProt O95373 (O95373 whole entry, looked up): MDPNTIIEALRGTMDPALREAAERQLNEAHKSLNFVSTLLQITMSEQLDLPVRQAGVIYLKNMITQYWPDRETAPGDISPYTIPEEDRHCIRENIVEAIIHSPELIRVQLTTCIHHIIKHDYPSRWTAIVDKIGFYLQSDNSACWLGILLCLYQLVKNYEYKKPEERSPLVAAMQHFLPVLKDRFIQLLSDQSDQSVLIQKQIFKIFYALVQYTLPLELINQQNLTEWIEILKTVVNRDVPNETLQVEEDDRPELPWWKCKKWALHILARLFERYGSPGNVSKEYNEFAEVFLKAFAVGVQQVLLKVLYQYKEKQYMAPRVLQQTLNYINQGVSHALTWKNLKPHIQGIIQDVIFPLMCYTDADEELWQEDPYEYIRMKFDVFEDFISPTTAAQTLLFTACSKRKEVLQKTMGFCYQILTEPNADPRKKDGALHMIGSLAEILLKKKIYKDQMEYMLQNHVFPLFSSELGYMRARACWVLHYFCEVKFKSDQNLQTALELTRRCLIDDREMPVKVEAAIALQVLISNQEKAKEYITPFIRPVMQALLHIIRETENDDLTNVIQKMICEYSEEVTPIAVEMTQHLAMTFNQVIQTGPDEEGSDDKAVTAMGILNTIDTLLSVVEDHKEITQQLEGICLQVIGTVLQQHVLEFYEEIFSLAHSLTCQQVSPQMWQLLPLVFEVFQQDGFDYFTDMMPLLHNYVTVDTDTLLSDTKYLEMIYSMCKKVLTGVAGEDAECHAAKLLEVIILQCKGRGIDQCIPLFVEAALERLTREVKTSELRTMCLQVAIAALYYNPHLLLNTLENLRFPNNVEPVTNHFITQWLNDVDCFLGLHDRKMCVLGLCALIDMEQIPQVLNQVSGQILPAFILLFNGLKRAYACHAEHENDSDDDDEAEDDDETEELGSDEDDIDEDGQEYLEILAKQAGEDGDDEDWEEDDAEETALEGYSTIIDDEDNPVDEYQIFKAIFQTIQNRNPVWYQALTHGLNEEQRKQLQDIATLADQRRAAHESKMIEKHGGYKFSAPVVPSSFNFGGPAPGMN
Sequence of UniProt Q9C0E8 (Q9C0E8 whole entry, looked up): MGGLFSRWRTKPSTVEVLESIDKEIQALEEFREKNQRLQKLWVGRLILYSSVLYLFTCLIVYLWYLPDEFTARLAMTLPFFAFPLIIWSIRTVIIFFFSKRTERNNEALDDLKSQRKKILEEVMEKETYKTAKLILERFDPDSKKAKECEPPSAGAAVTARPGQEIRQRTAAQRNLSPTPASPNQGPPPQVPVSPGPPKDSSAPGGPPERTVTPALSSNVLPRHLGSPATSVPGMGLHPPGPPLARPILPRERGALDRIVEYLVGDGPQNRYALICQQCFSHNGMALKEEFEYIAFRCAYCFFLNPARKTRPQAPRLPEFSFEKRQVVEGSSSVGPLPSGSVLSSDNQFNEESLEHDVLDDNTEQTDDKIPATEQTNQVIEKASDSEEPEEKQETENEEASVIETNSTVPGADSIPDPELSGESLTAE

Target	log2 fold change (erlotinib)	log2 fold change [1]	log2 fold change [2]	log2 fold change [3]	log2 fold change [4]	log2 fold change [5]	log2 fold change [6]	log2 fold change [7]	log2 fold change [8]	log2 fold change [9]
MAP1LC3B2 (UniProt A6NCE7)	0.009	0.093	0.038	0	-0.031	0.052	0.016	0.083	-0.002	0.036
IRF3 (UniProt Q14653)	0.042	0.056	0.019	-0.022	0.046	-0.022	-0.036	0	-0.055	-0.008
LPIN3 isoform 2 (UniProt Q9BQK8)	0.053	0.062	0.038	-0.045	0.108	0.022	-0.048	0.022	0.002	-0.014
IPO7 (UniProt O95373)	-0.015	0.078	0.034	-0.003	0.01	0.056	0.026	-0.019	-0.004	-0.05
MAPK14 isoform 2 (UniProt Q16539)	0.313	-0.051	0.936 (active)	-0.136	0.01	-0.013	1 (active)	0.207	0.021	-0.102
LEO1 (UniProt Q8WVC0)	0.132	0.108	0.194	-0.079	-0.006	0.007	-0.035	-0.039	-0.076	-0.045
LMNB1 (UniProt P20700)	-0.06	0.071	0.001	0.029	-0.073	0.064	-0.07	-0.151	-0.079	0.001
KHDRBS1 (UniProt Q07666)	-0.023	0.042	-0.076	0.029	-0.088	0.046	0.027	0.014	-0.029	-0.084
KIF3A (UniProt Q9Y496)	-0.222	-0.06	-0.069	-0.122	-0.049	0.034	-0.062	-0.025	-0.011	-0.067
LEMD3 (UniProt Q9Y2U8)	0.102	0.091	0.109	-0.007	0.003	-0.05	-0.01	0.169	-0.063	-0.029
KMT2C isoform 3 (UniProt Q8NEZ4)	0.038	-0.032	0.006	0.012	0.078	0.021	-0.194	-0.056	0.003	0.018
LNPEP (UniProt Q9UIQ6)	-0.005	-0.002	0.046	0.016	0.019	0.034	0.067	-0.008	-0.01	0.042
ITM2C (UniProt Q9NQX7)	-0.078	-0.019	0.013	-0.297	-0.023	0.062	-0.029	0.052	–	–
MAP4 isoform 5 (UniProt P27816)	0.056	-0.214	0.038	-0.067	-0.031	-0.116	-0.051	0.152	–	–
IK (UniProt Q13123)	0.049	0	-0.069	0	0.055	-0.022	-0.016	-0.11	-0.004	-0.065
KIF21A isoform 4 (UniProt Q7Z4S6)	0.017	0.056	-0.043	-0.016	-0.023	0.006	-0.075	-0.065	-0.144	-0.233
KIFBP (UniProt Q96EK5)	-0.034	0.147	0	0.017	0.074	-0.015	-0.008	0.03	0.014	-0.058
MIEN1 (UniProt Q9BRT3)	0.023	0.048	0.046	-0.02	0.033	0.099	0.035	-0.065	0.024	-0.076
MAPKAPK2 (UniProt P49137)	0.033	0.059	0.186	-0.011	0.064	0.008	0.207	-0.069	0.047	0.002
LTO1 (UniProt Q8WV07)	-0.095	0.072	0.032	0.059	0.002	0.089	-0.035	-0.052	-0.032	0.169

Target	log2 fold change (erlotinib)	log2 fold change [1]	log2 fold change [2]	log2 fold change [3]	log2 fold change [4]	log2 fold change [5]	log2 fold change [6]	log2 fold change [7]	log2 fold change [8]	log2 fold change [9]
MCU (UniProt Q8NE86)	0.007	0.042	0.083	0.008	0.027	0.013	0.001	0.014	0.004	0.013
LARP1 (UniProt Q6PKG0)	-0.051	0.002	-0.11	0.085	-0.025	-0.001	-0.081	-0.067	0.046	-0.172
KLHL18 (UniProt O94889)	-0.011	0	0.12	0.022	0.031	-0.02	-0.042	-0.085	-0.042	-0.026
MED8 isoform 2 (UniProt Q96G25)	0.017	-0.19	-0.056	0.035	-0.031	0.152	-0.153	-0.196	–	–
MFN1 (UniProt Q8IWA4)	-0.002	-0.026	0.042	0.001	0.07	0.347	-0.016	-0.015	0.025	-0.039
INTS5 (UniProt Q6P9B9)	-0.027	0.025	-0.403 (active)	-0.086	-0.023	0.097	-0.138	-0.18	-0.126	-0.033
MFSD5 isoform 2 (UniProt Q6N075)	0.147	0.057	0.041	0.115	-0.061	0.038	-0.144	0.109	0.014	0.034
MED22 (UniProt Q15528)	-0.11	0.035	-0.013	-0.036	0.061	-0.002	0.022	-0.071	-0.156	0.259
LPGAT1 (UniProt Q92604)	-0.005	0.022	0.201	-0.274	0.183	0.098	-0.043	-0.025	0.017	0.115
MAGI1 (UniProt Q96QZ7)	-0.022	0	-0.083	0.049	-0.008	0.018	-0.015	-0.016	0.012	-0.047
KCT2 (UniProt Q8NC54)	0.069	0.019	0.064	0.061	-0.005	0.075	0.096	-0.005	-0.028	0.056
LIMD1 (UniProt Q9UGP4)	0.017	0.058	0.062	-0.019	-0.01	0.077	0.013	0.006	-0.045	0.042
MASTL (UniProt Q96GX5)	0.008	0.045	0.026	-0.015	-0.076	0.124	-0.087	0.007	–	–
MAPK12 (UniProt P53778)	-0.039	-0.033	-0.093	-0.053	0.008	-0.074	0.073	0.003	0.087	0.024
MCUR1 (UniProt Q96AQ8)	-0.012	-0.03	0.055	0.003	0.053	-0.006	0.102	0.005	-0.023	0.063
IP6K1 (UniProt Q92551)	-0.054	0.017	-0.24	0	0.25	-0.025	-0.088	0.142	-0.083	0.067
LRPPRC (UniProt P42704)	0.265	0.526	0.002	-0.255	0.204	-0.148	0.185	-0.223	-0.133	-0.197
LNPK (UniProt Q9C0E8)	0.011	-0.028	0.05	0	-0.018	0.058	0	-0.02	0.007	0.089
IMMP1L (UniProt Q96LU5)	0.053	-0.018	0.01	-0.017	0.104	-0.022	-0.084	-0.046	0.041	0.013
ILK (UniProt Q13418)	0	-0.119	-0.086	0.016	0.091	0.002	-0.056	-0.056	0.068	0.008

Target	log2 fold change (erlotinib)	log2 fold change [1]	log2 fold change [2]	log2 fold change [3]	log2 fold change [4]	log2 fold change [5]	log2 fold change [6]	log2 fold change [7]	log2 fold change [8]	log2 fold change [9]
MDN1 (UniProt Q9NU22)	0.063	0.11	0.02	-0.025	0.144	0.037	0.02	-0.022	-0.025	0
LDLR (UniProt P01130)	-0.035	0.003	-0.04	0.03	-0.018	0.025	0.011	-0.113	0.025	0.051
MAD2L1 (UniProt Q13257)	-0.01	0.056	0.029	-0.052	0.033	0.056	-0.009	0.007	0.01	-0.032
IWS1 (UniProt Q96ST2)	0.029	0.029	0.091	0	-0.033	0.022	-0.013	-0.077	-0.067	-0.033
KIF11 (UniProt P52732)	0.042	0.032	-0.106	-0.058	0.038	0.012	-0.168	0.011	-0.017	-0.158
LMBR1 isoform 3 (UniProt Q8WVP7)	0.148	-0.016	-0.034	0.071	-0.046	0.081	-0.14	-0.013	0.037	0.15
L2HGDH (UniProt Q9H9P8)	0.027	0.169	0.009	0.043	0.07	0.01	0.05	0.093	-0.005	-0.007
MICU2 (UniProt Q8IYU8)	-0.013	-0.013	-0.06	-0.002	-0.038	-0.015	0.103	0.018	0.045	-0.042
MAP4 (UniProt E7EVA0)	0	-0.093	-0.219	0.063	-0.087	0.058	-0.086	-0.003	0.034	-0.053
MGST1 (UniProt P10620)	-0.032	-0.037	0.063	0.021	0.02	0.038	0.024	-0.057	-0.004	-0.049
MARK2 (UniProt E9PC69)	0.12	0.091	0.043	-0.042	0.115	-0.1	-0.014	-0.756 (active)	-0.227	-0.126
KLHDC4 (UniProt Q8TBB5)	-0.066	-0.075	-0.174	-0.013	0.077	-0.123	-0.081	0.07	-0.113	0.119
LMBRD2 (UniProt Q68DH5)	0.015	-0.007	0.097	0.011	0.022	0.038	0.016	-0.118	-0.073	0.1
MAP4K4 isoform 3 (UniProt O95819)	-0.057	0.058	-0.047	0.021	0	0.034	-0.069	-0.316 (active)	-0.031	-0.012
LYN (UniProt P07948)	-0.073	0.044	-0.171	0.007	0.005	-0.028	-0.014	-0.253	0.035	-0.015
IKZF1 (UniProt Q13422)	-0.005	-0.018	-0.008	0.002	-0.015	0.019	-0.069	0.144	0.051	0
LENG8 (UniProt Q96PV6)	-0.072	0.133	0.091	0.108	-0.024	-0.037	-0.141	0.096	0.152	-0.229
LSS (UniProt P48449)	0.293	0.073	-0.029	0.051	0.128	0.069	-0.005	0.081	0.005	0.089
MAP4 (UniProt P27816)	0.003	-0.041	0.006	-0.009	-0.039	0.011	-0.007	-0.02	-0.025	0.015
MFSD1 isoform 6 (UniProt Q9H3U5)	-0.011	0.011	0.006	0.029	-0.002	-0.009	0.018	0.014	0.059	0.084
